Screening data (PubChem BioAssay)
Shown are actives, neighbours in structure and some others; about 4.8% of the full set was active somewhere.
hgDAF12 agonist = agonists of H. glycines DAF-12 nuclear receptor. HEK293 GAL4-hgDAF12 UAS-luciferase reporter, agonist luminescence; normalized to butyrate control. activation, % at 6.8 µM. actives 1.8% (n = 370,000);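 active means activation above a cutoff set at the mean of all screened compounds plus 3 SD, cut at about 10% in these data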;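 further: 0% = DMSO wells and 100% = sodium butyrate wells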
hcDAF12 agonist = H. contortus DAF-12 activation, primary screen | activation, % at 6.8 µM | HEK293 hcDAF-12 lit1-tk-luc reporter, luminescence; 0% DMSO, 100% Δ7-dafachronic acid | actives 1.4% (n = 370,000);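 active means activation above the mean of all tested compounds plus 3 SD, cut at about 5.5% in these data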;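 further: 100% = response to 3 µM Δ7-dafachronic acid high control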
SMARCA2 act = increases SMARCA2 function in MMTV reporter cells; actives 1% (n = 370,000); MG213 cells, MMTV-luciferase reporter, dexamethasone, overnight; AID 652017; activation, % at 9.1 µM; in the data active means activation above about 7.8%;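 further: 0% = vehicle wells and 100% = reference activator wells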
DAX1 inh-1 = NR0B1 (DAX1) inhibition; P51843; HEK293 Gal4-DAX1 luciferase reporter, luminescence; inhibition, % at 6.75 µM; actives 0.99% (n = 340,000); AID 504766;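 active means inhibition above the mean over all tested compounds plus 3 SD, cut at about 4.2% in these data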;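 further: 0% = DAX1-transfected cells with DMSO and 100% = empty-vector control cells with DMSO; inhibition shows as a rise in luminescence from relieved DAX1 repression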
Target sequence (P51843 207-470 limits assumed): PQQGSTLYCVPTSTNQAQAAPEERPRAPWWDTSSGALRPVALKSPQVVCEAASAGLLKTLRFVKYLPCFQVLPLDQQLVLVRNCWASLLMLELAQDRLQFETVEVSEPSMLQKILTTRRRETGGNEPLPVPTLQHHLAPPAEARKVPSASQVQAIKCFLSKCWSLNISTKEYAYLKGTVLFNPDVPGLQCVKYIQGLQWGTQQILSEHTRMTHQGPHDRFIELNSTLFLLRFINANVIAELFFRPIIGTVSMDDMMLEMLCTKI
ssDAF-12 act = activators of S. stercoralis DAF-12 nuclear receptor. HEK293 ssDAF-12/GRIP1 lit1-tk-luc reporter, luminescence; % of 3 µM dafachronic acid response. activation, % at 6.8 µM. actives 1% (n = 370,000). AID 652126;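 active means activation above the mean over all tested compounds plus 3 SD, cut at about 0.9% in these data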;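 further: 0% = DMSO-only wells and 100% = 3 µM delta7-dafachronic acid wells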
DAX1 inh-2 = inhibitors of DAX1 repression of SF-1 activated StAR promoter; HEK293T StAR-luciferase reporter, SF-1/DAX-1 repression relief; inhibition, % at 6.8 µM; actives 1.1% (n = 370,000);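 active means inhibition above the mean over all tested compounds plus 3 SD, cut at about 3.6% in these data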;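 further: 0% = DAX-1 cells with DMSO and 100% = cells lacking DAX-1 with DMSO; higher inhibition means more luminescence from relief of DAX-1 repression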
An asterisk follows results filed as active; nt = no result shown.

SMILES | hgDAF12 agonist | hcDAF12 agonist | SMARCA2 act | DAX1 inh-1 | ssDAF-12 act | DAX1 inh-2
COc1ccc(C(=O)c2[nH]c(N)c(C(=O)NCCc3c[nH]c4ccccc34)c2-c2ccc(C(F)(F)F)cc2)cc1 | 5 | 5 | 0 | nt | 1.9* | 0
OC(c1ccccc1)(c1nc(-c2ccc3c(c2)OCO3)cs1)C(F)(F)F (stereo unspecified) | 4 | -2 | -3 | nt | 0 | -1
CCOC(=O)c1sc(NC(=O)c2ccc(S(=O)(=O)N(C)C)cc2)cc1C | -4 | -5 | -3 | -2 | -3 | -2
O=c1[nH]c2c(s1)C=Nc1ccccc1N2 | 8 | 6.2* | 3 | 1 | 0 | 3
O=C(CCN1C(=O)/C(=C/c2ccc(F)cc2)SC1=S)NNC(=O)c1cccnc1 | 2 | -1 | -2 | 4.3* | -1 | 1
Cn1c(CNc2nc3ccccc3n2C)nc2ccccc21 | 11* | 3 | 0 | 0 | 0 | 2
O=C(CCc1ccccc1-c1ccccc1CCNC(=O)c1ccccc1)NCc1ccccc1 | -2 | -1 | -2 | nt | -2 | -1
[C-]#[N+][C@]12C(=O)[C@H](C=C(Cl)[C@@]1(C)C=C)C(C)(C)[C@H]1C(=O)N(C)c3cccc2c31 | -4 | -2 | -6 | nt | -2 | -2
CCn1c(SCC(=O)OC(C)C)nnc1-c1ccccc1OC | -2 | 4 | -2 | 2 | 1.1* | 1
OCCCNc1nc(-c2ccc(Cl)cc2)nc2ccccc12 | 1 | -1 | 4 | -1 | -1 | 0
O=c1c2cc(Cl)ccc2nc(-c2ccc(Cl)c(Cl)c2)n1O | 0 | 4 | -1 | 4.5* | 0 | 0
COC(=O)C1CN(Cc2ccc(F)cc2)CCS(=O)(=O)N1Cc1ccc(C)cc1 (stereo unspecified) | -2 | -1 | -2 | nt | -2 | -1
O=C(NC(=S)Nc1ccccc1N1CCCCC1)c1ccccc1 | -3 | 0 | 2 | -1 | -1 | -1
COc1cc(/C=N/NC(=O)COc2ccc(C)cc2)ccc1OC(=O)c1cccs1 | 4 | 1 | -1 | -2 | 0.9* | 0
O=C(c1cccs1)N(CCN1CCCCC1)CC1CCCN(C2CCCC2)C1 (stereo unspecified) | 8 | 3 | 2 | 0 | 0.9* | 0
CC(=O)c1csc(-c2ccccc2)n1 | 0 | -1 | -1 | 5.4* | -1 | 0
COC(=O)[C@]1(C#N)CC(=O)N(Cc2ccc(Cl)cc2)[C@@H]1c1ccccc1 | -1 | 0 | -3 | nt | 0 | -1
C[C@H](CO)N1C[C@H](C)[C@@H](CN(C)C(=O)Nc2ccc3c(c2)OCCO3)OCc2cn(nn2)CCCC1=O | 4 | -1 | 3 | nt | -1 | 1
Cc1cc(-c2n[nH]c(=S)n2N=Cc2ccc(-c3ccccc3)cc2)n[nH]1 | 1 | 0 | -2 | nt | -1 | -1
O=C(NCc1c(F)cccc1F)C1CCCN(c2ncccn2)C1 (stereo unspecified) | 4 | 0 | -2 | nt | -1 | -1
CCc1nn(CC(=O)N2CCC(C(N)=O)CC2)c(=O)c2cc3occc3n12 | 2 | -1 | -2 | 1 | -1 | 0
C[C@H](O)[C@@H]1C(=O)N2CCc3c([nH]c4ccccc34)[C@@H]2C[C@@H]1N(C)C(=O)OCc1ccccc1 | 7 | 0 | -3 | nt | -1 | -1
O=C1C(Cl)=C(N2CCOCC2)C(=O)N1CCc1ccccc1 | 11* | 4 | 2 | 2 | 0 | 1
CC(=O)n1cc(C2C(=O)CC(C)(C)CC2=O)c2ccccc21 | -1 | 6.3* | 1 | 2 | 1.4* | 2
Cc1ccc2c(c1)NC(=O)C(CC(=O)NC1CCCCC1C)O2 (stereo unspecified) | -1 | 0 | 0 | 4.8* | -2 | 0
O=C(c1ccccc1)N1CCC2CCN(S(=O)(=O)c3ccccc3)CC21 (stereo unspecified) | 1 | -3 | 3 | nt | -1 | -1
COc1ccc(Cn2ccc3ccc(-c4ccc5ccn(Cc6ccc(F)cc6)c5c4)cc32)cc1 | 2 | 4 | 0 | nt | -1 | -1
CC(=O)N1CCN(c2ccc(NC(=O)c3ccco3)cc2)CC1 | 9 | 5 | 3 | 2 | 1.9* | 1
CN(C)c1ccc(Nc2ccc([N+](=O)[O-])cn2)cc1 | 7 | 1 | -1 | 5.4* | 0 | 1
